PubChem BioAssay AID1159580 (chemical genetic matrix, 2015)
“And” between values parts separate entries of the source, which are not always exact repeats. Identical values can stand only once. The whole screen tested about 5,500 compounds, of which about 2,000 (36%) were called active. Roughly 18% stayed inconclusive and do not appear here. Cut-off read from the data, not from the text of the source: active = normalized growth mostly below about 0.91 (no sharp cut-off); inconclusive = no clear call, values can overlap the other calls; inactive = mostly above about 0.92. The list shows a part of the results.

Experiment: chemical genetic growth profiling, strain panel (AID 1159580);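 note: tested at 20 µM; growth read once vehicle control cultures reached saturation at 30 °C; 1 = growth at the plate median or of vehicle wells; lower values mean less growth of the strain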
Conditions: S. cerevisiae deletion strains, growth OD

Measured: normalized growth

O=C(O)C1(O)C[C@@H](O)C(O)[C@H](O)C1 (stereo partly drawn)
inactive: locus YAL021C, strain ccr4, hits give low values 0.984 | locus YAL026C, strain drs2, hits give low values 0.985 | locus YAL030W, strain snc1, hits give low values 0.987 | locus YBL061C, strain skt5, hits give low values 0.968 | locus YBR009C, strain hhf1, hits give low values 1 | locus YBR021W, strain FUR4, hits give low values 1.01 | locus YBR023C, strain chs3, hits give low values 0.97 | locus YBR171W, strain sec66, hits give low values 0.983 | locus YBR229C, strain ROT2, hits give low values 1 | locus YBR231C, strain swc5, hits give low values 0.983 | locus YBR279W, strain paf1, hits give low values 0.985 | locus YCL011C, strain gbp2, hits give low values 0.978 | locus YCL016C, strain dcc1, hits give low values 0.973 | locus YCL029C, strain bik1, hits give low values 1.03 | locus YCL069W, strain vba3, hits give low values 0.988 | locus YCR088W, strain abp1, hits give low values 0.979 | locus YDL005C, strain med2, hits give low values 0.957 | locus YDL035C, strain GPR1, hits give low values 0.99 | locus YDL040C, strain nat1, hits give low values 0.979 | locus YDL074C, strain BRE1, hits give low values 1.04 | locus YDL101C, strain DUN1, hits give low values 1.01 | locus YDL185W, strain tfp1, hits give low values 1.02 | locus YDL192W, strain arf1, hits give low values 1.02 | locus YDR001C, strain nth1, hits give low values 0.975 | locus YDR069C, strain doa4, hits give low values 0.993 | locus YDR101C, strain arx1, hits give low values 1.02 | locus YDR137W, strain rgp1, hits give low values 0.996 | locus YDR150W, strain NUM1, hits give low values 1.01 | locus YDR159W, strain sac3, hits give low values 1 | locus YDR162C, strain NBP2, hits give low values 1.02 | locus YDR195W, strain ref2 0.959 | locus YDR297W, strain sur2, hits give low values 0.995 | locus YDR318W, strain mcm21, hits give low values 0.997 | locus YDR334W, strain swr1, hits give low values 0.962 | locus YDR335W, strain msn5, hits give low values 0.978 | locus YDR388W, hits give low values 1.01 | locus YDR392W, strain spt3, hits give low values 0.994 | locus YDR502C, strain sam2, hits give low values 1.01 | locus YEL003W, strain gim4, hits give low values 0.983 | locus YEL037C, strain rad23, hits give low values 0.98 | locus YEL061C, strain CIN8 (second series), hits give low values 0.98 | locus YEL061C, strain CIN8, hits give low values 1.01 | locus YER015W, strain faa2, hits give low values 0.975 | locus YER016W, strain bim1, hits give low values 0.967 | locus YER110C, hits give low values 1.02 | locus YER111C, strain swi4, hits give low values 0.966 | locus YER155C, strain BEM2 (second series), hits give low values 0.969 | locus YER155C, strain BEM2, hits give low values 1 | locus YER167W, strain BCK2, hits give low values 0.996 | locus YFR010W, strain ubp6, hits give low values 0.992 | locus YGL078C, strain dbp3, hits give low values 0.998 | locus YGL086W, strain mad1, hits give low values 1.05 | locus YGL167C, strain pmr1, hits give low values 0.976 | locus YGL173C, strain kem1, hits give low values 0.973 | locus YGL227W, strain vid30, hits give low values 0.979 | locus YGL240W, strain doc1, hits give low values 0.975 | locus YGL248W, strain PDE1, hits give low values 1 | locus YGL253W, strain hxk2, hits give low values 0.989 | locus YGR135W, strain pre9, hits give low values 1.01 | locus YGR229C, strain SMI1, hits give low values 1.02 | locus YGR252W, strain gcn5, hits give low values 0.954 | locus YHR013C, strain ard1, hits give low values 0.964 | locus YHR027C, strain rpn1, hits give low values 0.994 | locus YHR030C, strain SLT2, hits give low values 1.01 | locus YHR079C, strain IRE1 (second series), hits give low values 1.01 | locus YHR079C, strain IRE1, hits give low values 1 | locus YHR094C, strain hxt1, hits give low values 1.01 | locus YHR129C, strain ARP1, hits give low values 1.01 | locus YHR142W, strain chs7, hits give low values 0.982 | locus YHR200W, strain rpn10, hits give low values 1.01 | locus YIL066C, strain RNR3, hits give low values 1.01 | locus YIL073C, strain SPO22, hits give low values 1.06 | locus YIL125W, strain kgd1, hits give low values 1.02 | locus YIR030C, strain dcg1, hits give low values 1.01 | locus YJL092W, strain hpr5, hits give low values 0.979 | locus YJL095W, strain BCK1 (second series), hits give low values 0.997 | locus YJL095W, strain BCK1, hits give low values 0.993 and 1 | locus YJL115W, strain asf1, hits give low values 0.974 | locus YJL129C, strain trk1, hits give low values 0.984 | locus YJL134W, strain LCB3, hits give low values 1.01 | locus YJL154C, strain vps35, hits give low values 0.971 | locus YJL164C, strain tpk1, hits give low values 0.981 | locus YJL166W, strain qcr8, hits give low values 1.01 | locus YJL168C, strain set2, hits give low values 1.01 | locus YJL187C, strain SWE1 (second series), hits give low values 1.01 | locus YJL187C, strain SWE1, hits give low values 0.98 | locus YJR043C, strain POL32, hits give low values 1.01 | locus YJR066W, strain TOR1, hits give low values 0.957 | locus YKL009W, strain mrt4, hits give low values 1.01 | locus YKL068W, hits give low values 1.01 | locus YKL085W, strain MDH1 (second series), hits give low values 1.01 | locus YKL085W, strain MDH1, hits give low values 1.01 | locus YKL160W, strain elf1, hits give low values 0.978 | locus YKR001C, strain vps1, hits give low values 1.04 | locus YKR026C, strain gcn3, hits give low values 0.986 | locus YKR091W, strain srl3, hits give low values 0.986 | locus YLL001W, strain dnm1, hits give low values 0.962 | locus YLL026W, hits give low values 0.978 | locus YLL041C, strain sdh2, hits give low values 1 | locus YLR027C, strain aat2, hits give low values 0.981 | locus YLR039C, strain RIC1, hits give low values 1.07 | locus YLR058C, strain SHM2, hits give low values 1.01 | locus YLR102C, strain apc9, hits give low values 1.01 | locus YLR113W, strain HOG1, hits give low values 1.02 | locus YLR221C, strain rsa3, hits give low values 0.987 | locus YLR258W, strain gsy2, hits give low values 0.973 | locus YLR262C, strain YPT6 (second series), hits give low values 1.04 | locus YLR262C, strain YPT6, hits give low values 1.1 | locus YLR268W, strain sec22, hits give low values 1.04 | locus YLR320W, strain mms22, hits give low values 0.974 | locus YLR330W, strain CHS5, hits give low values 1 | locus YLR342W, strain FKS1 (second series), hits give low values 1.01 | locus YLR342W, strain FKS1, hits give low values 0.976 | locus YLR357W, strain rsc2, hits give low values 0.995 | locus YLR370C, strain arc18, hits give low values 0.992 | locus YLR371W, strain rom2, hits give low values 1.02 | locus YLR384C, strain iki3, hits give low values 0.983 | locus YLR418C, strain cdc73, hits give low values 1.01 | locus YML016C, strain PPZ1, hits give low values 1.01 | locus YML032C, strain rad52, hits give low values 0.989 | locus YML120C, strain ndi1, hits give low values 0.968 | locus YML124C, strain tub3, hits give low values 1.01 | locus YMR058W, strain fet3, hits give low values 0.964 | locus YMR078C, strain ctf18, hits give low values 1.02 | locus YMR125W, strain sto1, hits give low values 0.972 | locus YMR129W, hits give low values 0.976 | locus YMR205C, strain PFK2, hits give low values 0.984 | locus YMR223W, strain ubp8, hits give low values 1 | locus YMR231W, strain pep5, hits give low values 0.972 | locus YMR263W, strain SAP30, hits give low values 1.01 | locus YMR307W, strain GAS1, hits give low values 0.994 | locus YNL067W, strain RPL9B, hits give low values 1.01 | locus YNL071W, strain lat1, hits give low values 0.989 | locus YNL183C, strain NPR1, hits give low values 0.953 | locus YNL209W, strain ssb2, hits give low values 0.983 | locus YNL233W, strain BNI4, hits give low values 1.01 | locus YNL248C, strain rpa49, hits give low values 0.98 | locus YNL250W, strain rad50, hits give low values 1.02 | locus YNL271C, strain bni1, hits give low values 1.02 | locus YNL298W, strain CLA4, hits give low values 1.02 | locus YNL307C, strain MCK1, hits give low values 1.02 | locus YNL322C, strain KRE1 (second series), hits give low values 0.969 | locus YNR049C, strain mso1, hits give low values 0.963 | locus YNR052C, strain pop2, hits give low values 0.999 | locus YOL012C, strain htz1 0.956 | locus YOL147C, strain pex11, hits give low values 1.02 | locus YOR001W, strain rrp6, hits give low values 1 | locus YOR061W, strain CKA2, hits give low values 1.01 | locus YOR069W, strain VPS5, hits give low values 1.01 | locus YOR070C, strain gyp1, hits give low values 0.962 | locus YOR080W, strain dia2, hits give low values 0.972 | locus YOR083W, strain WHI5, hits give low values 0.981 | locus YOR106W, strain vam3, hits give low values 1 | locus YOR136W, strain idh2, hits give low values 1.03 | locus YOR144C, strain elg1, hits give low values 1.02 | locus YOR184W, strain ser1, hits give low values 1.01 | locus YOR231W, strain MKK1, hits give low values 0.997 | locus YOR265W, strain rbl2, hits give low values 0.989 | locus YOR270C, strain vph1, hits give low values 1.03 | locus YOR290C, strain snf2, hits give low values 0.992 | locus YOR316C, strain cot1, hits give low values 1.01 | locus YPL051W, strain arl3, hits give low values 0.992 | locus YPL055C, strain LGE1, hits give low values 1.01 | locus YPL078C, strain atp4, hits give low values 0.982 | locus YPL106C, strain sse1, hits give low values 0.961 | locus YPL240C, strain hsp82, hits give low values 1.01 | locus YPL241C, strain CIN2, hits give low values 1.02 | locus YPL256C, strain CLN2, hits give low values 0.992 | locus YPR119W, strain clb2, hits give low values 1.01 | locus YPR141C, strain kar3, hits give low values 1.01 | locus YPR163C, strain tif3, hits give low values 1.03 | locus YPR167C, strain met16, hits give low values 1.01 | strain wtn01, hits give low values 1.05
